# Experimental data taken from PubChem BioAssay AID686970 (National Center for Advancing Translational Sciences (NCATS), 2013).
# In all, about 360,000 compounds went through this assay and about 6,000 (1.7%) were called active. About 8% were inconclusive and are not listed. The list comes from a sample in which actives are over-represented; it also holds similar structures and randomly drawn compounds. A number with no mark means an inactive call. The call rests on the fitted dose curve; in most records, active means well fitted cell-killing curve with a large enough effect; inconclusive means small, poorly fitted or top-dose-only effect, or effect the other way; inactive means flat fitted curve, though single readings scatter.
# Assay: qHTS for induction of synthetic lethality in tumor cells producing 2HG: qHTS for the HT-1080-NT fibrosarcoma cell line; further: nearly all actives have a fitted effect of over 55% in size
# Conditions: HT-1080-NT fibrosarcoma viability, CellTiter-Glo ATP luminescence, 48 h; series mostly up to 46.1 µM; activity, negative = less viability: at the top concentration
# From the text: Unbiased genomic sequencing for 22 glioma genomes found recurrent mutation of IDH1 on chromosome 2q33, a gene encoding the cytosolic isoform of IDH1 associated with the tricarboxylic acid cycle (TCA) that catalyzes the oxidative decarboxylation of isocitrate, yielding alpha-ketoglutarate and CO2 via NADP+ to NADPH conversion. Subsequent studies confirmed the recurrent IDH mutations in up to 70% of secondary gliomas and in 10% of AML cases. In addition, the somatic mutation of cancer-associated IDH1 is a point mutation resulting in various amino-acid substituents at Arginine132 (IDH1 R132), a key residue found in the enzyme's active site that when mutated, results in the loss-of-function in metabolizing isocitrate but confers a gain-of-function to produce the oncometabolite 2-hydroxyglutarate (2HG). This in effect defines IDH1 as an oncogene and provides an extraordinary opportunity to discover chemical probes against mutant IDH1 that may translate into much needed new therapies for glioma and AML patients.
# This assay aims to perform a synthetic lethal screen for chemical probes specific for 2HG-producing tumor cells using matched paired cell lines (1) HT-1080-NT fibrosarcoma cell line that overproduces 2HG and (2) HT-1080-IDH1KD cell line which has IDH1 expression knocked-down. Desirable compounds are toxic to the NT fibrosarcoma cells but not to the IDH1KD cell line. The data in this AID corresponds to the results of the qHTS against the HT-1080-NT fibrosarcoma cell line.
# [1] Dang L, Jin S, Su SM. IDH mutations in glioma and acute myeloid leukemia. Trends of Mol Med. 2010; 16(9): 387-97.
# [2] Dang L et al. Cancer-associated IDH1 mutations produce 2-hydroxyglutarate. Nature. 2010; 465(7300):966.
# NIH Molecular Libraries Probe Production Centers Network [MLPCN]
# NIH Chemical Genomics Center [NCGC]
# Assay Submitter (PI): Lenny Dang Ph.D., Agios Pharmaceuticals
# Suspensions of trypsinized HT-1080-NT cells were dispensed into white, tissue culture-treated, solid 1536-well plates at 5uL/well (750 cells/well final concentration) in RPMI medium supplemented with 5% FBS. Plates were incubated at 37 degrees C for 2 hours, after which 23 nL of compounds or DMSO were delivered to each well using a pin tool. Plates were then incubated at 37 degrees C for an additional 48 hours. CellTiter-Glo viability reagent (Promega) was dispensed into wells (2.5uL/well) and incubated at room temperature for 10 minutes. The plates were measured on a PerkinElmer ViewLux plate reader for luminescent signal (clear filter, 1 sec exp). DMSO-treated control wells and media-only (no cells) control wells were used to normalize %Activity of identified toxic compounds; DMSO-treated wells corresponded to 0%Activity (100% viability), while media-only controls were used to normalize 100%Activity (0% viability).
# Concentration-response curves were fitted to the signals arising from the resulting luminescence. The concentration-effect curves were then classified based on curve quality (r2), response magnitude and degree of measured activity, and compounds were subsequently categorized based on their curve class.
# Potency means the concentration at half of the fitted maximal effect.
Compound,Potency,"activity, negative = less viability [%]"
COc1ccc2c3c1O[C@H]1C[C@@H](O)C=C[C@@]31CCN(C)C2,8.2 µM (active),
CCOC(=O)C1=C(C)OC(N)=C(C(=O)OC)C12C(=O)Nc1ccc(Br)cc12 (stereo not given),,-1.5
COc1ccccc1OC(=O)c1ccc(C)c(S(=O)(=O)N2CCOCC2)c1,,-2.07
COc1ccc(CCn2c(O)c(C=NC3CC3)c(=O)[nH]c2=O)cc1OC,,0.249
CC=C(C)C(=O)OC1CCN2CC=C(COC(=O)C(O)(C(C)OC)C(C)(C)O)C12 (stereo not given),,1.64
C[C@]12CCC3C(CC[C@H]4C[C@@H](O)CC[C@]34C)C1C[C@@H](O)[C@H]2O (stereo not given in full),,-0.126
Oc1cc2c(cc1CN1CCN(c3ccccc3)CC1)OCO2,,8.84
COC(=O)C1=C(c2ccc(F)cc2F)C[C@@H]2CC[C@H]1N2C(=O)NC1CC1,,7.87
COC1C(O)C(C)OC(OC2CCC3(C=O)C(CCC4C3CCC3(C)C(C5=CC(=O)OC5)CCC43O)C2)C1O (stereo not given),0.206 µM (active),
Cc1nc2ccccc2c(=O)n1-c1ccc(Cl)cc1Cl,,-2.24
COc1ccc(-c2nn(CCC#N)cc2C(=O)Nc2ccc(C(C)=O)cc2)cc1,,-9.46
O=c1[nH]c(O)c(C=Nc2cc(F)cc(F)c2)c(=O)[nH]1,,8.67
COc1ccc(C2C=C(C)Oc3c2c(=O)oc2ccccc32)cc1OC (stereo not given),,-15.3
C[C@]12CCC3C(CC[C@H]4C[C@@H](O)CC[C@]34C)C1CC[C@@H]2O (stereo not given in full),,-1.7
CCOC(=O)CNC(=O)N1Cc2cc(N3CCCCC3)ccc2-n2nncc2C1,,13
COc1ccc2c(c1O)-c1cccc3c1[C@@H](C2)N(C)CC3,,0.405
O=C1C2CCN(CC2)C1(CO)CO,,1.59
CC(C)CN1Cc2cc(N3CCCCC3)ccc2-n2nncc2C1,,-1.63
CCOP(=S)(OCC)C(O)CCCCCn1c(=O)c(F)cn(C2CCCO2)c1=O (stereo not given),,10.4
COc1ccc(NC(=O)N2Cc3ccccc3-n3nncc3C2)cc1,,4.07
CCCC(C)n1[nH]c(=O)c2c1NC(=O)CSC2c1ccc(OC)c(OC)c1 (stereo not given),,0.635
Cc1cc(-c2ccc(N)c(C)c2)ccc1N,,-1.84
CCc1cccc2c(C#N)cn(CC(=O)N3CCOCC3)c12,,-2.69
S=C(NCCc1ccccc1)N1Cc2cc(N3CCOCC3)ccc2-n2nncc2C1,,2.89
COc1cc(C(=O)N2Cc3ccc(Br)cc3-n3nncc3C2)cc(OC)c1OC,,28.4
CN(C)CC1Oc2ccccc2OC1(O)c1ccccc1 (stereo not given),8.2 µM (active),
CCOC(=O)C1CN(C)CCC1=O (stereo not given),,5.26

Compound,Potency,"activity, negative = less viability [%]"
CC1=CC(=Cc2sc3ccccc3[n+]2C)C=C(C)O1,8.2 µM (active),
C[C@]12CC[C@H](O)C[C@H]1CC[C@@H]1C2CC[C@]2(C)[C@@H](C3=CC(=O)OC3)[C@@H](O)C[C@]12O (stereo not given in full),5.8 µM (active),
c1cc2c(c(NC3=NCCCS3)c1)CCCC2,,-17.9
COC1=C[C@@H]2[C@@H]3Cc4ccc(OC)c(O)c4[C@]2(CCN3C)CC1=O,,8.69
COc1cc(C2c3cc4c(cc3C(O)C3COC(=O)C23)OCO4)cc(OC)c1OC (stereo not given),0.0058 µM (active),
O=c1c2ccccc2nc(CBr)n1-c1ccc(Cl)cc1,,-11
O=c1c2ccccc2nc(/C=C/c2ccco2)n1-c1ccccc1O,,-24.6
COC(=O)C1=C(c2ccc(OCc3ccccc3)cc2)C[C@@H]2CC[C@H]1N2C(=O)NCc1ccc(Cl)cc1,,7.67
Cc1c(Oc2cc(NN3CCCCC3)c([N+](=O)[O-])cc2[N+](=O)[O-])cccc1[N+](=O)[O-],,11
CC(=O)c1c(O)n(C2CCCCCC2)c(=O)[nH]c1=O,,-4.72
C[C@H]1CN([C@@H](C)CO)C(=O)CCCn2nncc2CO[C@H]1CN(C)C(=O)Oc1cccc2ccccc12,,4.3
CC1([N+](=O)[O-])COP(=O)(Nc2ccc(F)cc2)OC1 (stereo not given),,6.83
CCCCCCCCCCCCn1ccc(=N)cc1,2.59 µM (active),
CC(=O)OC1C2(CC3N4C(=O)C5(CO)SSC4(CC31O)C(=O)N5C)OC(C)C(C)(C)C2=O (stereo not given),0.651 µM (active),
CC[C@H]1CC2CN3CCc4c([nH]c5ccccc45)C(C(=O)OC)(C2)C13 (stereo not given in full),,4.35
O=[N+]([O-])c1ccc(C2C3C(c4ccccc4)=NC4(CCCCC4)N32)cc1 (stereo not given),,1.87
O=P(OC1=CCCCC1)(c1ccccc1)c1ccccc1,,0.74
O=c1c2ccccc2[nH]c(=S)n1-c1cccc(Cl)c1,,-1.3
CCN1C(=O)NC(=O)C2(CCCC2)C1=O,,2.59
CCC1(C)CC(CCNCc2ccc(N(C)C)cc2)(c2ccc(F)cc2)CCO1 (stereo not given),,-21.8
CCn1cc(CN2CCCC(C(=O)c3cccc(C(F)(F)F)c3)C2)cn1 (stereo not given),,-1.31
CSC1=NP(=S)(SC)N(C)c2nc3n(c21)CCC3 (stereo not given),,7.49
COC(=O)C1=C(c2ccc(Cl)c(C(F)(F)F)c2)C[C@@H]2CC[C@H]1N2C(=O)NC1CC1,,-7.4
O=c1[nH]c2ccccc2n1C1CCN(C(c2ccccc2)c2nnnn2Cc2ccccc2)CC1 (stereo not given),13 µM (active),
CCOC(=O)c1cccc(C2=C(CNC(=O)c3ccncc3)[C@H]3CC[C@@H](C2)N3Cc2ccccc2)c1,,-2.39
CC1CCCN1CCC(C(N)=O)(c1ccccc1)c1ccccc1 (stereo not given),,-2.83
C[C@@H]1C[C@@H]2O[C@H]2/C=C\C=C\C(=O)Cc2c(Cl)c(O)cc(O)c2C(=O)O1,8.2 µM (active),

Compound,Potency,"activity, negative = less viability [%]"
CCOC(=O)[C@]12Cc3ccccc3[C@H]1N(C1CCCCC1)C(=O)c1cc(OC)ccc12,5.8 µM (active),
COC(=O)C[C@H]1CC[C@H]2NC[C@@H](O)COC[C@@H]2O1,,17.8
c1ccc(N2Cc3ccccc3-n3nncc3C2)nc1,,-3.61
COc1cc(Cn2c(N)c(C(=O)NCc3ccco3)c3nc4ccccc4nc32)cc(OC)c1OC,12.6 µM (active),
COC(=O)CN(CCCl)P1(=O)OCCCN1CCCl (stereo not given),,23
COC(=O)C1=C(c2ccccc2)C[C@@H]2CC[C@H]1N2C(=O)NCc1ccco1,,10.9
O=c1[nH]c(CN2CC=C(c3ccccc3)CC2)nc2scc(-c3cccs3)c12,,-0.0739
COC(=O)C1=C(c2ccc(OCc3ccccc3)cc2)C[C@@H]2CC[C@H]1N2C(=O)NCc1cccc(F)c1,,-7.63
Cc1ccc(OC(=O)N(C)C[C@@H]2OCc3cnnn3CCCC(=O)N([C@H](C)CO)C[C@@H]2C)cc1,,-0.987
CSCCC(c1nnnn1C(C)(C)C)N1CCC(n2c(=O)[nH]c3ccccc32)CC1 (stereo not given),,-18.1
Cc1ncoc1C(=O)NCC1=C(c2cccc3ccccc23)C[C@@H]2CC[C@H]1N2Cc1ccco1,,-7.65
C=Cn1ccnc1P(=S)(c1cc(N(CC)CC)ns1)c1nccn1C=C,,-22
O=[N+]([O-])c1ccc(Cl)c(Cl)c1,,13.2
CC(=CCOc1ccc2ccc(=O)oc2c1)C1=CC(=O)C(C)(C)O1,,-21.3
C[C@H]1CN([C@@H](C)CO)C(=O)CCCn2nncc2CO[C@H]1CN(C)C(=O)Oc1ccccc1,,8.98
Cc1ccc(Cn2nnnc2CN2CCC(n3nnc4ccccc43)CC2)cc1,,-22.7
CCOc1cccc(=NC2CCCCC2)c2c(C)[nH]c(C)c12,20.6 µM (active),
O=c1c2ccccc2nc(/C=C/c2ccc(F)cc2)n1-c1ccccc1O,23.1 µM (active),
CCOC(=O)[C@]12Cc3cc(OC)ccc3[C@H]1N(C(C)C)C(=O)c1ccccc12,11.6 µM (active),
Nc1ccc(Cc2ccc(N)c(Cl)c2)cc1Cl,,-19
CCN(N=Nc1nonc1OC)c1nonc1OC,,-0.973
CC(=O)NCC1=C(c2ccc3ccccc3c2)C[C@@H]2CC[C@H]1N2Cc1ccco1,,-6.62
COC1=CC=C2[C@H]3Cc4ccc(OC)c5c4[C@@]2(CCN3C)C1O5 (stereo not given in full),,10.5
O=C(NC1CCCCC1)N1Cc2cc(N3CCCCC3)ccc2-n2nncc2C1,,9.74
CCOc1ccc(-c2cc(C)[n+](CCN(CC)CC)c(-c3ccc(OCC)cc3)c2)cc1,8.2 µM (active),
c1ccc(C(CN2CCCCC2)c2ccccc2)cc1,,2.28
